Source: PubChem BioAssay AID2284356 (EPA ToxCast)
Results filed as inconclusive are left out. Calls of active or inactive are those of the source. How the source made its calls: active means hit-call score of the fitted dose curve at least 0.9, where 1 is the maximum; inconclusive means response in the unintended direction; inactive means score below 0.9.

Biological target: zebrafish Estrogen Receptor (ER1), esr1 (gene 259252) (UniProt P57717)
Assay: ATG_zfER1_EcoTox2: Attagene TRANS-FACTORIAL EcoTox-2 HepG2 Assay for zebrafish Estrogen Receptor (ER1)
Protocol: ATG_EcoTox2 is a cell-based, multiplexed assay created by modifying the existing Attagene TRANS-FACTORIAL system to include a panel of nuclear receptors from some or all the following species: human (Homo sapiens), african clawed frog (Xenopus laevis), rainbow trout (Oncorhynchus mykiss), japanese medaka (Oryzias latipes), and zebrafish (Danio rerio). The ECOTOX2-FACTORIAL format uses HepG2, a human liver cell line, with measurements taken at 24 hours after chemical dosing in a 24-well plate. ATG_zfER1_EcoTox2 is one of 29 assay components calculated in the ATG_EcoTox2 assay. It is designed to make measurements of mRNA induction, a form of inducible reporter, as detected with fluorescence intensity signals by Reverse transcription polymerase chain reaction (RT-PCR) and Capillary electrophoresis technology.The assay endpoint ATG_zfER1_EcoTox2 was analyzed in the positive analysis fitting direction relative to DMSO as the negative control and baseline of activity. Using a type of inducible reporter, measures of mRNA for gain-of-signal activity can be used to understand the reporter gene at the transcription factor-level as they relate to the gene ER. Furthermore, this assay endpoint can be referred to as a primary readout, because this assay has produced multiple assay endpoints where this one serves a reporter gene function. […]

Sequence of zebrafish Estrogen Receptor (ER1), esr1 (gene 259252) (P57717 whole entry, looked up): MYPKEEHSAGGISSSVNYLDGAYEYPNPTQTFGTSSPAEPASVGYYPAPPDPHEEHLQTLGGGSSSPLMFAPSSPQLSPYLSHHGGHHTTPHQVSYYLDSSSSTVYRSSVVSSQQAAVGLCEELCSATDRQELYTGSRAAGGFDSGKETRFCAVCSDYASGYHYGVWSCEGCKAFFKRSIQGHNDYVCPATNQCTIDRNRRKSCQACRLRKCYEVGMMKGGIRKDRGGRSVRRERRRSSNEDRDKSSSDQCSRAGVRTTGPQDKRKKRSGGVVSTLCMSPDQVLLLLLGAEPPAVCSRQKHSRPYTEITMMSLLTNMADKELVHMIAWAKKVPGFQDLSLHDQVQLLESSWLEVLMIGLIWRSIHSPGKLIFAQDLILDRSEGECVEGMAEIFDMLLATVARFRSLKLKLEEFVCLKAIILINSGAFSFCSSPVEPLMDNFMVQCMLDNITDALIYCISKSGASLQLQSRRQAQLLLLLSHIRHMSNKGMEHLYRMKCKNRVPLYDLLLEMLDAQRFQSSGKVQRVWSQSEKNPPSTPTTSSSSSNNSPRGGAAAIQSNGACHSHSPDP

Q: For `O=S(=O)(O)C(F)(F)C(F)(F)C(F)(F)C(F)(F)C(F)(F)C(F)(F)F`, which outcome is on record?
A: inactive
